The whole screen tested about 300,000 compounds, of which about 1,700 (0.57%) were called active. Not shown: some 2% with an inconclusive outcome. The full list was thinned out, with actives kept by preference. Values without a mark were called inactive.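 The calls were made as follows: active = growth inhibition above about 58% in most replicates (limit read from the data, passing the limit was not always enough); inconclusive = exactly half the replicates above a set limit; inactive = most replicates below a set limit.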
Experiment: Candida growth reduction under fluconazole – CaCi-2 strain, Alamar Blue fluorescence, primary screen (AID 1979);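 also: all wells also contain fluconazole at 8 µg/ml as a sub-toxic cotreatment; 0% = median of DMSO wells and 100% = median of geldanamycin control wells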
Conditions: C. albicans CaCi-2 (fluconazole-resistant clinical isolate) + fluconazole, 48 h, stronger effect = higher value, concentration not given here

Structure (SMILES) | growth inhibition
O=C1c2ccccc2NC(c2ccc(-c3cccc(Cl)c3)o2)N1O (centres undefined) | 96.8% (active)
CCOC(=O)c1c(-c2ccccc2)oc2cc(Br)c(O)cc12 | 15.1%
CN(C)c1ccc(/C=N\S(=O)(=O)c2ccccc2)cc1 | -0.179%
O=C(CSC1=NS(=O)(=O)c2cc(F)ccc2N1)Nc1ccccc1F | 5.53%
COc1ccc(C(=O)OCC(=O)Nc2ccc3[nH]c(=O)[nH]c3c2)c(OC)c1OC | -6.2%
Oc1ccc(N=Nc2nccs2)c(O)c1 | 85.9% (active)
COc1cc(C(=O)OCC(=O)N(CC(C)C)C2CCS(=O)(=O)C2)ccc1OCC(C)C (centres undefined) | 5.68%
COc1ccc(/C=N/NC(=O)c2cc(-c3cccc(C)c3)nc3ccccc23)cc1O | 34.6%
Cc1cccc(NC(=O)CN2C(=O)c3ccccc3C2=O)c1C | -5.98%
COc1cccc(/C=N/Nc2ncc(C(F)(F)F)cc2Cl)c1O | 3.96%
Cc1ccc(-c2nnn(CC(=O)N(CCO)C(C(=O)NC(C)(C)C)c3ccncc3)n2)cc1 (centres undefined) | -7.13%
CC(=O)Nc1ccc(NC(=O)CSc2nnnn2C2CCCCC2)cc1 | -2.4%
Oc1ccc(Br)cc1/C=N/Nc1ccccn1 | 106% (active)
CC12CCC(C(=O)N(NC(=O)c3ccccc3O)C1=O)C2(C)C (centres undefined) | 107% (active)
CC1CN(S(=O)(=O)c2ccccc2)C(C)CN1S(=O)(=O)c1ccccc1 (centres undefined) | 3.32%
Cc1ccc(N(C(=O)CNC(=O)c2ccco2)C(C(=O)NC2CCCC2)c2ccncc2)cc1 (centres undefined) | -17%
CCN(CC)CCCN=Cc1c(O)n(-c2ccc(C)cc2)c(=O)c2ccccc12 | -8.89%
S=c1[nH]nc(-c2cccs2)n1/N=C/c1cn(-c2ccccc2)nc1-c1ccc(Cl)cc1 | -0.57%
CC(C)c1cc(CN2CCOCC2)cc(C(C)C)c1O | 5.31%
CC(NS(=O)(=O)c1ccc(Br)cc1)C(=O)NCC1CCCO1 (centres undefined) | -9.65%
CCN1C(=O)[C@H]2[C@@H](c3ccc(C)cc3)N3C(=O)N(c4cccc(Br)c4)C(=O)[C@@]3(CC)[C@H]2C1=O | -1.61%
COC(=O)N/N=C/c1c[n+]([O-])c2ccccc2[n+]1[O-] | 12.4%
O=C(Nc1ccc(Br)cn1)c1ccc([N+](=O)[O-])o1 | 18.1%
Cc1ccc(SCC(=O)Nc2nncs2)cc1 | -2.98%
O=C(O)c1ccc(S(=O)(=O)N2CCC(Cc3ccccc3)CC2)cc1 | -2.12%
COc1ccc(CCNc2cc(N3CCN(C(=O)c4ccccc4OC)CC3)ccc2[N+](=O)[O-])cc1OC | -7.13%

Structure (SMILES) | growth inhibition
O=C(NCCC1CCCCN1S(=O)(=O)c1ccccc1)C(=O)NCC1CCCO1 (centres undefined) | -4.24%
Cc1oc2c(F)c(F)c(F)c(F)c2c1S(=O)(=O)Nc1cccc(C(F)(F)F)c1 | 84.7% (active)
COc1ccc(C(=O)NCCCN2CCOCC2)cc1Br | -0.331%
Cc1c(CCO)sc[n+]1CC(=O)OC12CC3CC(CC(C3)C1)C2 | -19.8%
CC(=O)Nc1ccc(NC(=O)COc2ncnc3ccccc23)cc1 | -12.4%
COc1ccccc1NC(=O)COC(=O)c1ccccc1SCC(=O)N1CCCC1 | 4.29%
O=C(CCCCO)c1ccc(O)c(Cl)c1 | -0.4%
COc1ccc(C(=O)NC(=S)NNC(=O)CCc2ccccc2)cc1 | 114% (active)
COCCOC(=O)C1=C(C)NC(=O)NC1c1cc2c(cc1Br)OCO2 (centres undefined) | -1.28%
COc1ccc(C2=NN(C(C)=O)C(c3ccccc3)C2)cc1 (centres undefined) | -6.81%
Cc1ccc(NS(=O)(=O)c2ccc(C)c(NC(=O)COc3ccc4ccccc4c3)c2)c(C)c1 | 31.8%
Oc1ccc(/C=N/Nc2ccc(C(F)(F)F)cn2)cc1O | -7.01%
CSc1ccccc1NC(=O)C(C)N1C(=O)c2ccccc2S1(=O)=O (centres undefined) | 2.61%
CCOC(=O)c1c(-c2ccccc2)oc2ccc(OCC(N)=O)cc12 | 1.32%
CCOc1ccc(NC(=O)NNC(=O)c2ccc(Cl)cc2Cl)cc1 | 0.808%
COc1cc(/C=C/C(=O)O)cc(S(=O)(=O)Nc2ccccc2C(=O)NCCc2ccccc2)c1OC | -0.0595%
CC12CCC(C(=O)N(c3cccc(Cl)c3)C1=O)C2(C)C (centres undefined) | -3.94%
Oc1ccc(CN2CCN(c3ncccn3)CC2)cc1 | -5.62%
COc1ccc(C(=O)C2CCCN(Cc3cccn3-c3ccccn3)C2)c(C)c1 (centres undefined) | 110% (active)
CC(C)Oc1ccc(CCC(=O)NNC(=S)NCc2ccccc2)cc1 | 1.53%
COc1ccc(-n2cnnc2SCC(=O)Nc2cccc(S(N)(=O)=O)c2)cc1 | -1.9%
CCn1c(=O)c([N+](=O)[O-])c(NCc2ccc3c(c2)OCO3)c2ccccc21 | 18.7%
Cc1sc2ncnc(N3CCC(C(=O)NNC(=O)c4ccc(F)cc4)CC3)c2c1C | 11%
Cc1cc(C(=O)NNC(=S)Nc2ccccc2C)cs1 | 1.21%
COc1cccc(CC(=O)Nc2nc(-c3ccc(OC)c(OC)c3)cs2)c1 | -0.204%
O=C(NCCN1CCOCC1)c1cc(-c2cccs2)nc2ccccc12 | -3.11%

Structure (SMILES) | growth inhibition
Cc1ccc(N=C2SCCCN2C(=O)c2cccc(N3C(=O)CCC3=O)c2)cc1Cl | -7.25%
CCOc1ccc(-n2c(O)c(/C=N/Nc3nc(C)cc(C)n3)c3ccccc3c2=O)cc1 | 113% (active)
Cc1cc(C)nc(N/N=C/c2ccc([N+](=O)[O-])o2)n1 | 11.2%
O=C(Nc1ccccc1Cl)Nn1cnnc1 | 16.1%
O=C(NCCN1CCOCC1)Nc1cccc(Cl)c1 | 10.7%
CCOc1ccc(NC(=O)COc2ccc(C(=O)N3CCC(C(N)=O)CC3)cc2OC)cc1 | -4.97%
Cc1ccnc(NC(=O)CNC(=O)c2ccccc2)c1 | -1.64%
C#CCOCCOCCOCCNc1nc(N2CCN(C(=O)C([C@@H](C)CC)n3cc(C(N)COC(=O)C(F)(F)F)nn3)CC2)nc(N2CCN(C(=O)[C@H](CCCCN)n3cc(C(N)CC(C)C)nn3)CC2)n1 (some centres undefined) | 4.02%
CCN1CCN(C(c2cccnc2)c2cc(Cl)c3cccnc3c2O)CC1 (centres undefined) | 101% (active)
COc1ccccc1/C=N\Nc1cc(C)nc(-n2nc(C)cc2C)n1 | 2.71%
CC(=O)Nc1ccc(Nc2c3ccccc3nc3ccccc23)cc1 | 111% (active)
Cc1ccc(S(=O)(=O)N2CCC(C(=O)OCC(=O)N(C)c3ccccc3)CC2)cc1C | 5.01%
CC(=O)c1nn(-c2ccc(C)cc2)cc1C(=O)c1cccc(Br)c1 | -5.17%
COCCNC(=O)C1CCN(S(=O)(=O)c2ccc3c(c2)OCCO3)CC1 | 0.395%
O=C(OCCN1C(=O)c2ccccc2C1=O)Oc1ccccc1 | 4.11%
CC(=O)Nc1cccc(C(=O)OCC(=O)c2ccc3c(c2)OCO3)c1 | 4.88%
CC1COc2ccccc2N1S(=O)(=O)c1ccccc1 (centres undefined) | 99.8% (active)
O=C(/C=C/c1ccco1)Nc1cccc(-c2nc3ccccc3[nH]2)c1 | 91.5% (active)
O=c1[nH]c(/C=C/c2cccc(Br)c2)nc2ccccc12 | 3.62%
Cc1ccc(NC(=O)c2cnc(SCC(=O)NCC3CCCO3)n(C)c2=O)cc1 (centres undefined) | -0.731%
COc1ccc(S(=O)(=O)NCCCc2ccccc2)cc1 | -3.19%
CC(CN1CCC(n2nccc2NC(=O)C2CCCC2)CC1)c1ccccc1 (centres undefined) | -5.12%
NC1=NC(c2ccc([N+](=O)[O-])cc2)N(c2ccc(F)cc2)C(N)=N1 (centres undefined) | -2.27%
CCc1nnc(SCc2cccc(F)c2)nc1CC | -15.9%
COc1ccc(-n2nnnc2-c2nc3ccccc3s2)cc1 | -12.1%
Nc1cc(N)nc(SCc2ccc(Cl)cc2)n1 | 12.7%

Structure (SMILES) | growth inhibition
O=C(Nc1nnc(C2COc3ccccc3O2)o1)c1ccc(F)cc1 (centres undefined) | 85.8% (active)
CC(=O)O[C@H]1CC[C@@]2(C)[C@@H](CC[C@@H]3[C@@H]2CC[C@]2(C)[C@@H](C(C)(C)O)C[C@@H]32)C1 | 1.13%
Nc1c(C(=O)Nc2ccc3c(c2)OCCO3)nnn1Cc1ccccc1 | 9.7%
O=C(Nc1nnc(-c2ccccc2)o1)c1cc(-c2cccs2)nc2ccccc12 | 89.3% (active)
Cc1csc(SCC(=O)Nc2sccc2C#N)n1 | 4.45%
O=C(N/N=C/c1ccc2c(c1)OCO2)c1ccc(Cn2cc([N+](=O)[O-])cn2)o1 | -1.68%
CCOc1ccc(CCNC(=O)COC(=O)c2c(OC)cccc2OC)cc1OCC | 8.5%
Cn1c(NN)nc2sc3c(c2c1=O)CCC3 | 87.2% (active)
CCCN1CCn2c3c(c4cc(Br)ccc42)CCCC31 (centres undefined) | -13.4%
Cc1nnc(N/N=C/c2cccs2)[nH]c1=O | -0.996%
O=C1N[C@@H](Cc2ccccc2)C(=O)N2[C@H]1C[C@]1(Br)c3ccccc3N(S(=O)(=O)c3ccccc3)[C@H]21 | 4.33%
O=C(CC(NCCN1CCOCC1)C(=O)O)Nc1cccc(Cl)c1 (centres undefined) | 90.7% (active)
Cc1cc(C(=O)NNC(=S)NC(C)c2ccccc2)cs1 (centres undefined) | 12.8%
O=C(CCc1ccccc1)NNC(=O)c1ccc(Br)cc1 | 5.83%
Cc1ccc(N/N=C2\COC(C)(C)CC2=O)cc1 | 101% (active)
Cc1noc(C)c1COc1ccccc1C(=O)N(C)CC(=O)Nc1cccc(F)c1 | 3.18%
COc1ccc(NC(=O)CSc2nc(C)cs2)cc1 | 106% (active)
O=C(N/N=C/c1ccccn1)c1cccnc1 | 6.91%
C/C(=N\NC(=O)CC(C)C)c1c(C(F)(F)F)[nH]n(-c2nc3ccccc3s2)c1=O | 8.15%
Oc1ccccc1/C=N/n1c(-c2cccs2)n[nH]c1=S | -0.357%
CC1(C)CC(N2CCN(C(c3ccccc3)c3ccccc3)CC2)=CC(=[N+]2CCCCC2)C1 | 95.7% (active)
CCOc1ccc(S(=O)(=O)NCCC(=O)NCC(C)(C)N2CCOCC2)cc1 | -1.97%
Cc1ccc(C)c(NC(=O)COC(=O)Cn2c(C)csc2=O)c1 | -4.71%
O=C(c1cn2ccccc2n1)N1CCc2c([nH]c3ccccc23)C1c1ccccn1 (centres undefined) | -2.25%
O=C(N/N=C/c1ccc(O)c2ccccc12)c1cccnc1 | 11.5%
Cc1cc(Nc2ccc(C(=O)N3CCCCC3)cc2)c2cccc(C)c2n1 | 2.84%

From PubChem BioAssay AID1979 (Broad Institute, 2009)
